The source of these data is PMC10812921, “Transcriptional Coactivator BOB1 (OBF1, OCA-B) Modulates the Specificity of DNA Recognition by the POU-Domain Factors OCT1 and OCT2 in a Monomeric Configuration”.

The target in one test is POU1 (OCT1 POU domain) (human, UniProt P14859 260-458). Kind of test: EMSA-SELEX-seq; no BOB1; 20 mM Tris-HCl pH 7.6, 140 mM NaCl, 10% glycerol, 0.5 mM EDTA, 0.05% Triton X-100, 0.1 mg/mL BSA, 0.1 mg/mL poly(dI-dC), 5 mM DTT, room temperature, 20 min; high values mean tight binding. The note with it: protein: recombinant; dsDNA, one strand shown. Summed up: (§1)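 After expression in E. coli BL21, tagged POU-domain proteins were purified under denaturing conditions and then renatured. Each binding reaction held 30 ng protein and 300 ng of a PCR-amplified double-stranded random 35-nt library in 20 μL Tris–HCl pH 7.6 binding buffer, with or without 28 ng coactivator protein, for 20 min at RT. Bands holding complexes were cut from native 6% PAGE, eluted and PCR-amplified across four rounds, and the output was Illumina-sequenced. The value given for binding preference is the share, in percent, of sequenced 8-mers fitting a motif pattern.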

Another test deals with T1, POU2 (OCT2 POU domain) (human, UniProt P09086 175-386).
T1 sequence: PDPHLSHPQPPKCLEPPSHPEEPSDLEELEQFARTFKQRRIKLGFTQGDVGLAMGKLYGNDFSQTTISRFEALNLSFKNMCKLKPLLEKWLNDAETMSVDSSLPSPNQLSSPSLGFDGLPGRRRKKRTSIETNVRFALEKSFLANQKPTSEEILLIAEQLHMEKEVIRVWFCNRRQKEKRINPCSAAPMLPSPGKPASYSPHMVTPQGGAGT
The description is as above. The note with it: protein: recombinant; dsDNA, one strand shown. Summed up: as §1

In test [1] the target is POU1 (OCT1 POU domain);BOB1 (OBF1, OCA-B) (human;human, UniProt P14859;Q16633 260-458;1-256, |). Nature of the test: EMSA-SELEX-seq; with BOB1 (ternary complex band); 20 mM Tris-HCl pH 7.6, 140 mM NaCl, 10% glycerol, 0.5 mM EDTA, 0.05% Triton X-100, 0.1 mg/mL BSA, 0.1 mg/mL poly(dI-dC), 5 mM DTT, room temperature, 20 min; high values mean tight binding. Particulars: protein: recombinant;recombinant; copies: 1;1; dsDNA, one strand shown. Summed up:
as §1

Test [2] concerns the target T2, POU2 (OCT2 POU domain);BOB1 (OBF1, OCA-B) (human;human, UniProt P09086;Q16633 175-386;1-256, |).
T2 sequence 1: T1 sequence
T2 sequence 2: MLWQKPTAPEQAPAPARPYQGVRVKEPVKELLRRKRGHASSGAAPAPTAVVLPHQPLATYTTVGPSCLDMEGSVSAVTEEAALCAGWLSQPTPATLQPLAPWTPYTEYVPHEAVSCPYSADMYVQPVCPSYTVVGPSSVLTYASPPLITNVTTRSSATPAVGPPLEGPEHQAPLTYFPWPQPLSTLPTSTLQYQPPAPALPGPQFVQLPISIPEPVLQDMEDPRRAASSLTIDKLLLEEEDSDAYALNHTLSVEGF
The description is as above. Particulars: protein: recombinant;recombinant; copies: 1;1; dsDNA, one strand shown. The method, boiled down: as §1

Sequence of POU1 (OCT1 POU domain) (P14859 260-458): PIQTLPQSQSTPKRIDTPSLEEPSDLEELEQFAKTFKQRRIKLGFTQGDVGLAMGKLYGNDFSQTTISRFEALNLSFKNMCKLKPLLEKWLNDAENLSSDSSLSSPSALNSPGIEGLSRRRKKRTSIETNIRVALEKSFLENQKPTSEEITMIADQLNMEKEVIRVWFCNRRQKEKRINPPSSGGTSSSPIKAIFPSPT

For the sequence ACGCAAAA, the binding signal in the test with POU1 (OCT1 POU domain) was 0.151 % of ANNNNAAN 8-mers; with POU2 (OCT2 POU domain), 0.0944 % of ANNNNAAN 8-mers; in test [1], 0.277 % of ANNNNAAN 8-mers; in test [2], 0.157 % of ANNNNAAN 8-mers.

In the case of AAGAAAAC, the binding signal with POU1 (OCT1 POU domain) is 0.0473 % of ANNNNAAN 8-mers; with POU2 (OCT2 POU domain), 0.0345 % of ANNNNAAN 8-mers; in test [1], 0.0644 % of ANNNNAAN 8-mers; in test [2] it was 0.0355 % of ANNNNAAN 8-mers.

With ATTCGAAT, the binding signal with POU1 (OCT1 POU domain) is 0.117 % of ANNNNAAN 8-mers; in the test with POU2 (OCT2 POU domain), 0.137 % of ANNNNAAN 8-mers; in test [1], 0.08 % of ANNNNAAN 8-mers; in test [2], 0.102 % of ANNNNAAN 8-mers.

Consider ACTAGAAC, for which the binding signal with POU1 (OCT1 POU domain) is 0.016 % of ANNNNAAN 8-mers; in the test with POU2 (OCT2 POU domain), 0.0207 % of ANNNNAAN 8-mers; in test [1], 0.0144 % of ANNNNAAN 8-mers; in test [2] it was 0.0149 % of ANNNNAAN 8-mers.

In the case of AAAAAAAA, the binding signal with POU1 (OCT1 POU domain) was 0.11 % of ANNNNAAN 8-mers; in the test with POU2 (OCT2 POU domain) it was 0.193 % of ANNNNAAN 8-mers; in test [1], 0.174 % of ANNNNAAN 8-mers; in test [2] it was 0.13 % of ANNNNAAN 8-mers.

As for AATACAAG, the binding signal with POU1 (OCT1 POU domain) was 0.0637 % of ANNNNAAN 8-mers; in the test with POU2 (OCT2 POU domain), 0.0662 % of ANNNNAAN 8-mers; in test [1], 0.0675 % of ANNNNAAN 8-mers; in test [2] it was 0.0479 % of ANNNNAAN 8-mers.

As for ACCGAAAT, the binding signal in the test with POU1 (OCT1 POU domain) was 0.0404 % of ANNNNAAN 8-mers; with POU2 (OCT2 POU domain) it was 0.0426 % of ANNNNAAN 8-mers; in test [1], 0.0437 % of ANNNNAAN 8-mers; in test [2], 0.0479 % of ANNNNAAN 8-mers.

Consider ATGGGAAT, for which the binding signal in the test with POU1 (OCT1 POU domain) is 0.117 % of ANNNNAAN 8-mers; with POU2 (OCT2 POU domain) it was 0.128 % of ANNNNAAN 8-mers; in test [1] it was 0.0995 % of ANNNNAAN 8-mers; in test [2], 0.116 % of ANNNNAAN 8-mers.

As to ATACAAAT, the binding signal in the test with POU1 (OCT1 POU domain) is 0.318 % of ANNNNAAN 8-mers; with POU2 (OCT2 POU domain), 0.269 % of ANNNNAAN 8-mers; in test [1] it was 0.526 % of ANNNNAAN 8-mers; in test [2] it was 0.498 % of ANNNNAAN 8-mers.

As for ACAAGAAT, the binding signal with POU1 (OCT1 POU domain) is 0.0454 % of ANNNNAAN 8-mers; with POU2 (OCT2 POU domain), 0.0518 % of ANNNNAAN 8-mers; in test [1], 0.0437 % of ANNNNAAN 8-mers; in test [2], 0.0512 % of ANNNNAAN 8-mers.

ACGTGAAG: the binding signal was 0.0259 % of ANNNNAAN 8-mers in the test with POU1 (OCT1 POU domain), 0.0282 % of ANNNNAAN 8-mers with POU2 (OCT2 POU domain), 0.0258 % of ANNNNAAN 8-mers in test [1] and 0.0305 % of ANNNNAAN 8-mers in test [2].

With AATCTAAG, the binding signal with POU1 (OCT1 POU domain) is 0.0553 % of ANNNNAAN 8-mers; with POU2 (OCT2 POU domain), 0.0587 % of ANNNNAAN 8-mers; in test [1], 0.062 % of ANNNNAAN 8-mers; in test [2], 0.0545 % of ANNNNAAN 8-mers.

For ACAGAAAC, the binding signal in the test with POU1 (OCT1 POU domain) was 0.0278 % of ANNNNAAN 8-mers; with POU2 (OCT2 POU domain), 0.0259 % of ANNNNAAN 8-mers; in test [1], 0.0269 % of ANNNNAAN 8-mers; in test [2] it was 0.0231 % of ANNNNAAN 8-mers.

In the case of ATGACAAA, the binding signal with POU1 (OCT1 POU domain) is 0.0622 % of ANNNNAAN 8-mers; with POU2 (OCT2 POU domain), 0.0639 % of ANNNNAAN 8-mers; in test [1], 0.0539 % of ANNNNAAN 8-mers; in test [2], 0.0479 % of ANNNNAAN 8-mers.

Regarding AAAAGAAG, the binding signal was 0.0629 % of ANNNNAAN 8-mers with POU1 (OCT1 POU domain), 0.076 % of ANNNNAAN 8-mers in the test with POU2 (OCT2 POU domain), 0.0679 % of ANNNNAAN 8-mers in test [1] and 0.071 % of ANNNNAAN 8-mers in test [2].

As to ATAATAAT, the binding signal was 0.273 % of ANNNNAAN 8-mers with POU1 (OCT1 POU domain), 0.353 % of ANNNNAAN 8-mers with POU2 (OCT2 POU domain), 0.11 % of ANNNNAAN 8-mers in test [1] and 0.143 % of ANNNNAAN 8-mers in test [2].

Take AATATAAA: the binding signal is 0.156 % of ANNNNAAN 8-mers in the test with POU1 (OCT1 POU domain), 0.178 % of ANNNNAAN 8-mers with POU2 (OCT2 POU domain), 0.107 % of ANNNNAAN 8-mers in test [1] and 0.101 % of ANNNNAAN 8-mers in test [2].

With ACCAAAAT, the binding signal was 0.0446 % of ANNNNAAN 8-mers in the test with POU1 (OCT1 POU domain), 0.0397 % of ANNNNAAN 8-mers with POU2 (OCT2 POU domain), 0.055 % of ANNNNAAN 8-mers in test [1] and 0.0537 % of ANNNNAAN 8-mers in test [2].

As to AGGGGAAT, the binding signal is 0.11 % of ANNNNAAN 8-mers with POU1 (OCT1 POU domain), 0.121 % of ANNNNAAN 8-mers in the test with POU2 (OCT2 POU domain), 0.089 % of ANNNNAAN 8-mers in test [1] and 0.11 % of ANNNNAAN 8-mers in test [2].

Take AAGACAAA: the binding signal with POU1 (OCT1 POU domain) was 0.0538 % of ANNNNAAN 8-mers; with POU2 (OCT2 POU domain), 0.0472 % of ANNNNAAN 8-mers; in test [1], 0.0706 % of ANNNNAAN 8-mers; in test [2] it was 0.0438 % of ANNNNAAN 8-mers.

As to ACTCTAAA, the binding signal is 0.0271 % of ANNNNAAN 8-mers with POU1 (OCT1 POU domain), 0.0299 % of ANNNNAAN 8-mers with POU2 (OCT2 POU domain), 0.0285 % of ANNNNAAN 8-mers in test [1] and 0.0248 % of ANNNNAAN 8-mers in test [2].

On to AAACTAAG, for which the binding signal with POU1 (OCT1 POU domain) was 0.0484 % of ANNNNAAN 8-mers; in the test with POU2 (OCT2 POU domain), 0.0478 % of ANNNNAAN 8-mers; in test [1] it was 0.0636 % of ANNNNAAN 8-mers; in test [2], 0.052 % of ANNNNAAN 8-mers.

Turning to AAAAAAAC, the binding signal with POU1 (OCT1 POU domain) is 0.0583 % of ANNNNAAN 8-mers; with POU2 (OCT2 POU domain), 0.0593 % of ANNNNAAN 8-mers; in test [1], 0.0784 % of ANNNNAAN 8-mers; in test [2], 0.0512 % of ANNNNAAN 8-mers.

With AGAGTAAC, the binding signal was 0.0206 % of ANNNNAAN 8-mers with POU1 (OCT1 POU domain), 0.0322 % of ANNNNAAN 8-mers with POU2 (OCT2 POU domain), 0.0234 % of ANNNNAAN 8-mers in test [1] and 0.0264 % of ANNNNAAN 8-mers in test [2].

For AAAGTAAC, the binding signal with POU1 (OCT1 POU domain) is 0.0439 % of ANNNNAAN 8-mers; with POU2 (OCT2 POU domain), 0.0437 % of ANNNNAAN 8-mers; in test [1], 0.0605 % of ANNNNAAN 8-mers; in test [2], 0.0537 % of ANNNNAAN 8-mers.

Take AGATGAAG: the binding signal is 0.0328 % of ANNNNAAN 8-mers with POU1 (OCT1 POU domain), 0.0368 % of ANNNNAAN 8-mers in the test with POU2 (OCT2 POU domain), 0.0316 % of ANNNNAAN 8-mers in test [1] and 0.0297 % of ANNNNAAN 8-mers in test [2].

As to ACTCAAAG, the binding signal is 0.0336 % of ANNNNAAN 8-mers in the test with POU1 (OCT1 POU domain), 0.0242 % of ANNNNAAN 8-mers with POU2 (OCT2 POU domain), 0.0367 % of ANNNNAAN 8-mers in test [1] and 0.0165 % of ANNNNAAN 8-mers in test [2].

On to ATCCTAAG, for which the binding signal with POU1 (OCT1 POU domain) was 0.0324 % of ANNNNAAN 8-mers; with POU2 (OCT2 POU domain) it was 0.0299 % of ANNNNAAN 8-mers; in test [1], 0.0312 % of ANNNNAAN 8-mers; in test [2], 0.0405 % of ANNNNAAN 8-mers.

For ATTAAAAC, the binding signal is 0.108 % of ANNNNAAN 8-mers in the test with POU1 (OCT1 POU domain), 0.122 % of ANNNNAAN 8-mers with POU2 (OCT2 POU domain), 0.0757 % of ANNNNAAN 8-mers in test [1] and 0.0718 % of ANNNNAAN 8-mers in test [2].

For AGCAAAAG, the binding signal with POU1 (OCT1 POU domain) was 0.0442 % of ANNNNAAN 8-mers; in the test with POU2 (OCT2 POU domain), 0.0322 % of ANNNNAAN 8-mers; in test [1] it was 0.062 % of ANNNNAAN 8-mers; in test [2], 0.0429 % of ANNNNAAN 8-mers.
